In PubChem BioAssay AID602312 (The Scripps Research Institute Molecular Screening Center, 2012):
Calls of active or inactive are those of the source.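 Rule for the calls: active = inhibition of at least 50% at 1 µM; inactive = inhibition below 50% at 1 µM.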

Molecular target: sn-1-specific diacylglycerol lipase ABHD11 (Mus musculus) (UniProt Q8K4F5)
Assay: recombinant ABHD11 inhibition, late-stage follow-up, selectivity assay for DAGLb inhibitor project, biochemical, competitive gel ABPP, mouse, set 2 (AID 602312)

Sequence of sn-1-specific diacylglycerol lipase ABHD11 (Mus musculus) (Q8K4F5 whole entry, looked up): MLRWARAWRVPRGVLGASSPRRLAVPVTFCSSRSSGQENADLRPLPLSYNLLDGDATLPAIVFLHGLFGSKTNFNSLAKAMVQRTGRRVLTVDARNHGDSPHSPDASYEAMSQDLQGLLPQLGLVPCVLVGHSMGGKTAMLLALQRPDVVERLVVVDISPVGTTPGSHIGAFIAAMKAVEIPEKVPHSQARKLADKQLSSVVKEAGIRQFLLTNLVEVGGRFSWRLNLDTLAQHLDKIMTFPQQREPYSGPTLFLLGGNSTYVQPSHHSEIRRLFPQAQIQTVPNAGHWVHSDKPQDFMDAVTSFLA

Structure (SMILES): COc1ccc(-c2ccc(-c3cn(C(=O)N4CCCCC4c4ccccc4)nn3)cc2)cc1 (stereo unspecified)
- outcome: inactive
